Measurements reported in PubChem BioAssay (EPA / NIEHS).
The source made the active and inactive calls. Rule for the calls: active = hit-call score of the fitted dose curve at least 0.9, where 1 is the maximum; inactive = score below 0.9.

Experiment: ATG_Sox_CIS: Attagene CIS-FACTORIAL HepG2 Assay for human SRY-box transcription factor (SOX) (AID 2282960)
Settings: HepG2 Attagene cis-factorial SOX reporter, mRNA; actives raise or lower the signal
Experimental: ATG_CIS is a cell-based, multiplexed-readout assay that uses HepG2, a human liver cell line, with measurements taken at 24 hours after chemical dosing in a 24-well plate.ATG_Sox_CIS is one of 52 assay component(s) measured or calculated from the ATG_CIS assay. It is designed to make measurements of mRNA induction, a form of inducible reporter, as detected with fluorescence intensity signals by Reverse transcription polymerase chain reaction (RT-PCR) and Capillary electrophoresis technology.Data from the assay component ATG_Sox_CIS was analyzed into 1 assay endpoint. This assay endpoint, ATG_Sox_CIS, was analyzed with bidirectional fitting relative to DMSO as the negative control and baseline of activity. Using a type of inducible reporter, measures of mRNA for gain or loss-of-signal activity can be used to understand the reporter gene at the transcription factor-level as they relate to the gene SOX1. Furthermore, this assay endpoint can be referred to as a primary readout, because this assay has produced multiple assay endpoints where this one serves a reporter gene function. To generalize the intended target to other relatable targets, this assay endpoint is annotated to the dna binding intended target family, where the subfamily is HMG box protein.
Human liver HepG2 cells are transiently transfected with multiple reporter transcription units (MRTUs) in 6-well plates using FuGene 6 reagent (Roche; 3 ml FuGene/1 mg DNA). The MRTU constructs are regulated by a cis-regulating element (promoter). […] A major difference between the CIS and TRANS system is that in CIS activities of endogenous TFs are measured, whereas the TRANS assay evaluates changes in activities of exogenous, chimeric NR-Gal4 proteins. […] At the end of 24 hour incubation, total RNA was isolated using TriZol reagent (Invitrogen). The isolated RNA is then reverse-transcribed using oligo(dT) primer and Mo-MLV reverse transcriptase (Invitrogen) with DNAse I (Ambion) treatment for 30 min. The one-tenth of the produced cDNA was amplified by PCR using Taq DNA polymerase (Invitrogen) and two reporter sequence-specific primers. The PCR products were fluorescently labeled by primer extension with 6-arboxyfluorescein (6-FAM) 5'-labeled reporter sequence-specific primer (2 min at 95 C, 20 s at 68 C and 10 min at 72 C) and these products were digested with 5U of HpaI (New England Biolabs) for 2h at 37 C. The fragments were purified using Qiaquick PCR columns (Qiagen), analyzed on an ABI 3130xL genetic analyzer (Applied Biosystems) with peak positions identified by using a set of X-rhodamine (ROX)-labeled MapMarker1000 molecular weight standards (BioVentures). The raw capillary electrophoresis data was processed using Attagraph software (Attagene).

SMILES	outcome	AC50
OCCCCl	inactive	–
OCC(F)(F)C(F)(F)C(F)(F)C(F)(F)C(F)(F)C(F)(F)CO	inactive	–
O=C(F)C1(F)C(F)(F)C(F)(F)C(F)(F)C(F)(F)C1(F)F	inactive	–
CCOCN(C(=O)CS(=O)(=O)O)c1c(C)cccc1CC	inactive	–
CN1CN(C)CN(C)C1	inactive	–
Cc1ccc(S(=O)(=O)C(I)I)cc1	inactive	–
Cc1ccc([N+](=O)[O-])c(C)c1	inactive	–
OCC(O)CC(F)(F)C(F)(F)C(F)(F)C(F)(F)F (stereo not given)	inactive	–
O=C(Cl)C(F)(F)C(F)(F)C(F)(F)C(F)(F)C(F)(F)C(F)(F)F	inactive	–
CC1=CCC2C(=O)OC(=O)C2C1 (stereo not given)	inactive	–
CCc1cc(Cc2cc(CC)c(N)c(CC)c2)cc(CC)c1N	–	29.3 µM (active)
O=S(=O)(Cl)C(F)(F)C(F)(F)C(F)(F)C(F)(F)C(F)(F)C(F)(F)C(F)(F)C(F)(F)F	inactive	–
O=C(O)CCC(F)(F)C(F)(F)C(F)(F)F	inactive	–
CC(C)(C)c1cc(CCC(=O)OCC(COC(=O)CCc2cc(C(C)(C)C)c(O)c(C(C)(C)C)c2)(COC(=O)CCc2cc(C(C)(C)C)c(O)c(C(C)(C)C)c2)COC(=O)CCc2cc(C(C)(C)C)c(O)c(C(C)(C)C)c2)cc(C(C)(C)C)c1O	inactive	–
CCc1cccc(C)c1N(C(=O)C(=O)O)C(C)COC (stereo not given)	inactive	–
C=C(C)CCCC	inactive	–
CN(C(=O)C(F)(F)C(F)(F)C(F)(F)F)[Si](C)(C)C	inactive	–
CCCCCCCCCc1ccc(OCCO)cc1	inactive	–
Cc1ccc(O)cn1	inactive	–
COCCC(=O)OC	inactive	–

SMILES	outcome	AC50
C=C(C)C(=O)OCC(F)(F)C(F)(F)C(F)(F)C(F)F	inactive	–
O=S(=O)(O)CCC(F)(F)C(F)(F)C(F)(F)C(F)(F)C(F)(F)C(F)(F)C(F)(F)C(F)(F)F	inactive	–
OCCCC(F)(F)C(F)(F)C(F)(F)C(F)(F)C(F)(F)C(F)(F)C(F)(F)C(F)(F)F	inactive	–
CCCCOC(=O)[C@H](C)O	inactive	–
O=C1C=CC(=O)N1c1ccc(Cc2ccc(N3C(=O)C=CC3=O)cc2)cc1	inactive	–
O=C1OC(=O)c2ccc3c4c(ccc1c24)C(=O)OC3=O	inactive	–
CC(C)OC(=O)COc1ccc(Cl)cc1Cl	inactive	–
CC(C)CC=C(C=O)c1ccccc1	inactive	–
NCC(F)(F)C(F)(F)C(F)(F)C(F)(F)C(F)(F)C(F)(F)C(F)(F)C(F)(F)F	inactive	–
CCC(=O)OC(C)c1ccccc1 (stereo not given)	inactive	–
CN(N=O)C(=O)N[C@@H]1[C@@H](O)[C@H](O)[C@@H](CO)O[C@@H]1O	inactive	–
O=C1C=CC(=O)N1c1ccccc1	inactive	–
FC(F)(F)C(F)(F)C(F)(F)C(F)(F)C(F)(F)C(F)(F)CC[Si](Cl)(Cl)Cl	inactive	–
FC(F)(F)C(F)(F)C(F)(F)CC1CO1 (stereo not given)	inactive	–
O=c1cccc[nH]1	inactive	–
O=S(=O)(OCC(F)(F)F)C(F)(F)C(F)(F)C(F)(F)C(F)(F)F	inactive	–
Cc1ccc(O)c(-n2nc3ccccc3n2)c1	inactive	–
O=S(=O)(O)c1ccc(Cl)cc1	inactive	–
Cc1cc(C)c(O)c(C(C)(C)C)c1	inactive	–
CCCCOC(=O)C(C)O (stereo not given)	inactive	–
